These results are taken from ChEMBL document CHEMBL1961873, “Compounds: GSK PKIS; Assays: Nanosyn kinase panel” (2012).

For orientation: inhibition means the drop in the measured response relative to a control, in per cent.

For test [1], the target named is T1, Inhibitor of nuclear factor kappa-B kinase subunit epsilon (Homo sapiens) (UniProt Q14164).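 Note: reported values are averaged percent inhibition figures against human IKKε.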
T1 sequence (whole entry): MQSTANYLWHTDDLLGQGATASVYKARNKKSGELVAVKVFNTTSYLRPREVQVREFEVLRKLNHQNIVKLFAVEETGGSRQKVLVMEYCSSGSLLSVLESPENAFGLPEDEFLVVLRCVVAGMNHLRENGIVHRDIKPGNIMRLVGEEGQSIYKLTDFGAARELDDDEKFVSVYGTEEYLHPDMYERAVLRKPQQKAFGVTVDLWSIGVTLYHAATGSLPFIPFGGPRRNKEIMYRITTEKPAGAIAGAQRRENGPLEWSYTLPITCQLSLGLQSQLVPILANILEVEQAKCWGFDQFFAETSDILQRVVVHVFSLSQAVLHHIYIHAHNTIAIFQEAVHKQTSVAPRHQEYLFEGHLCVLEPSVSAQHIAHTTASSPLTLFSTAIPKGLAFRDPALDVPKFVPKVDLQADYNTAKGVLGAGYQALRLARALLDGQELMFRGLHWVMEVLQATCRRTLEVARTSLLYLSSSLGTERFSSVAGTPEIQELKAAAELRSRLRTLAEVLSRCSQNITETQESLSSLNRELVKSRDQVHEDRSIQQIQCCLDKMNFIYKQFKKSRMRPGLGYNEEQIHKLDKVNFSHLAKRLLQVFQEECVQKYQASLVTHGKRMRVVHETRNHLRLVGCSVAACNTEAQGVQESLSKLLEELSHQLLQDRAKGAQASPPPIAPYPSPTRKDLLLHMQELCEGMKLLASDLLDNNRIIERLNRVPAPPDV
The following applies: at 1 µM.

Test [2] has as its target T2, Serine/threonine-protein kinase Nek1 (Homo sapiens) (UniProt Q96PY6).
T2 sequence (whole entry): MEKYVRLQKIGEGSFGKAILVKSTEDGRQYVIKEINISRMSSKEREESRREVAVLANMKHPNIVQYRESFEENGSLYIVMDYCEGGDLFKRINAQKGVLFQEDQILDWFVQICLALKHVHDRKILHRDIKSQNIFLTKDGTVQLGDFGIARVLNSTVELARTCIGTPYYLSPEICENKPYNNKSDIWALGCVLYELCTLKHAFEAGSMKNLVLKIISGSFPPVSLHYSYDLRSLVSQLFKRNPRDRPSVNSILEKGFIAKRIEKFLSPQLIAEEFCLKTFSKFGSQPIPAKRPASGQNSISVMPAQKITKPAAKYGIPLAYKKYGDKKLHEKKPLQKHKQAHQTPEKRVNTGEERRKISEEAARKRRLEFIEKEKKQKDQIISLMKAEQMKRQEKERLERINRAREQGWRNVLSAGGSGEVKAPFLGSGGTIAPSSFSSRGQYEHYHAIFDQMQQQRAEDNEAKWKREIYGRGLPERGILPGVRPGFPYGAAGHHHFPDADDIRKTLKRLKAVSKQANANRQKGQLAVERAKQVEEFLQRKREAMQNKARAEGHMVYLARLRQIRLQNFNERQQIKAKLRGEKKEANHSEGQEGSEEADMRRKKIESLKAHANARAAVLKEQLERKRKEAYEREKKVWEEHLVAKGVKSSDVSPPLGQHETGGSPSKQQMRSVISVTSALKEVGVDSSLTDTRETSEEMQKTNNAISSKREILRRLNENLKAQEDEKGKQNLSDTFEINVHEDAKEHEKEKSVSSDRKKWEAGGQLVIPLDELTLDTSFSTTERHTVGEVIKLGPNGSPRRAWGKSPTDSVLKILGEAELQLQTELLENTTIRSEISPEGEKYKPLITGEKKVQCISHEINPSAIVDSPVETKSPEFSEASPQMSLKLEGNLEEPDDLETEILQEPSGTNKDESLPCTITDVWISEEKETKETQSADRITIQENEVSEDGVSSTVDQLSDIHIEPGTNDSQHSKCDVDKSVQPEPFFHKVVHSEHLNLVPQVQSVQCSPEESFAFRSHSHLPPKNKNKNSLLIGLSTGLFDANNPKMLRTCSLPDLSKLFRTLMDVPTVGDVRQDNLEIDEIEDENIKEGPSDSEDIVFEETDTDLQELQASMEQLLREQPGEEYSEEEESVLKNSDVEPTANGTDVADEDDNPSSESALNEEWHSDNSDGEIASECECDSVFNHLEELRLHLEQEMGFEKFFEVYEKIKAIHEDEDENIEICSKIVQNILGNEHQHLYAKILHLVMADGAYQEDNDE
The following applies: at 0.1 µM.

The target of test [3] is T2, Serine/threonine-protein kinase Nek1 (Homo sapiens). The following applies: at 1 µM.
Test [4] addresses T3, Serine/threonine-protein kinase Nek2 (Homo sapiens) (UniProt P51955).
T3 sequence (whole entry): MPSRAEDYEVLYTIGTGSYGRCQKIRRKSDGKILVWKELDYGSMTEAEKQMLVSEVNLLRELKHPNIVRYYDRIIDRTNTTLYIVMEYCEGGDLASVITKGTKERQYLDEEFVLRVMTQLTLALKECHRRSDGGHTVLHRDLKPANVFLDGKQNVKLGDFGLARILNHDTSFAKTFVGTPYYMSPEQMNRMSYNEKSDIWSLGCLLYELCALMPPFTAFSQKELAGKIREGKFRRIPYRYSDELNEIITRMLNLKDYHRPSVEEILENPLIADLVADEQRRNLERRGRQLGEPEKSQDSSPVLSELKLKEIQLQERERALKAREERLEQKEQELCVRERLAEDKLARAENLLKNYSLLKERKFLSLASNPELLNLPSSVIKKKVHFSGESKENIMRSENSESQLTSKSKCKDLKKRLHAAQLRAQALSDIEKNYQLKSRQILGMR
The following applies: at 0.1 µM.

Test [5] concerns the target T3, Serine/threonine-protein kinase Nek2 (Homo sapiens). The following applies: at 1 µM.
The target of test [6] is Serine/threonine-protein kinase Nek6 (Homo sapiens) (UniProt Q9HC98). The following applies: at 0.1 µM.
Test [7] has the same target. The following applies: at 1 µM.
Test [8] addresses Serine/threonine-protein kinase Nek7 (Homo sapiens) (UniProt Q8TDX7). The following applies: at 0.1 µM.
Test [9] shares this target. The following applies: at 1 µM.
The target in test [10] is T4, Serine/threonine-protein kinase Nek9 (Homo sapiens) (UniProt Q8TD19).
T4 sequence (whole entry): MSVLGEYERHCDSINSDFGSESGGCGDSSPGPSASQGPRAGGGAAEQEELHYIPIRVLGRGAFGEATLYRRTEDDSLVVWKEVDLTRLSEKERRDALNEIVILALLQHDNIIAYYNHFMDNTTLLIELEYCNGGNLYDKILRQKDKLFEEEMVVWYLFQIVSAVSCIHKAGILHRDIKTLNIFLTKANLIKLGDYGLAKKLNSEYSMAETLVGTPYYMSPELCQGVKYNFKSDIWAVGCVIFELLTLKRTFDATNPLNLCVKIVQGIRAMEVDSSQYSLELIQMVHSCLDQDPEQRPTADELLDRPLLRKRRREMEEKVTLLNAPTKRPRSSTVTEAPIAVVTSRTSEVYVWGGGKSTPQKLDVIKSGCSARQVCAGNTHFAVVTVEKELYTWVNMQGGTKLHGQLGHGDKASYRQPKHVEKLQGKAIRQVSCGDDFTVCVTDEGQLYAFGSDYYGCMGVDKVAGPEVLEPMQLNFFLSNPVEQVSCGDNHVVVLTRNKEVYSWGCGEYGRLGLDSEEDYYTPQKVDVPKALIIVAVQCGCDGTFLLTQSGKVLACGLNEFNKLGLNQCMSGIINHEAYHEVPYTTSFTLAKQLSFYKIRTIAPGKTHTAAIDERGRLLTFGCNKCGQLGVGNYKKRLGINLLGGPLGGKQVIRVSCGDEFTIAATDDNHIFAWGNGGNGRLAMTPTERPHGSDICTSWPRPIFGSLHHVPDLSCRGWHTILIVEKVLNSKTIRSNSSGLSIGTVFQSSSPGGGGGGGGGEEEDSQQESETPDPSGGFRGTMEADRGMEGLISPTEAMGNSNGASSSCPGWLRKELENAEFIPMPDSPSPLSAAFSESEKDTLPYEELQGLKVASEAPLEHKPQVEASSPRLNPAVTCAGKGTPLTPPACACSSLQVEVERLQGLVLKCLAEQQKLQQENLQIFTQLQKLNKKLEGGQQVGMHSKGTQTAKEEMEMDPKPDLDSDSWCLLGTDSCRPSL
The following applies: at 0.1 µM.

Test [11] addresses T4, Serine/threonine-protein kinase Nek9 (Homo sapiens). The following applies: at 1 µM.
In test [12] the target is Serine/threonine-protein kinase PLK1 (Homo sapiens) (UniProt P53350). The following applies: at 0.1 µM.
The target is the same in test [13]. The following applies: at 1 µM.
In test [14] the target is T5, Dual specificity protein kinase TTK (Homo sapiens) (UniProt P33981).
T5 sequence (whole entry): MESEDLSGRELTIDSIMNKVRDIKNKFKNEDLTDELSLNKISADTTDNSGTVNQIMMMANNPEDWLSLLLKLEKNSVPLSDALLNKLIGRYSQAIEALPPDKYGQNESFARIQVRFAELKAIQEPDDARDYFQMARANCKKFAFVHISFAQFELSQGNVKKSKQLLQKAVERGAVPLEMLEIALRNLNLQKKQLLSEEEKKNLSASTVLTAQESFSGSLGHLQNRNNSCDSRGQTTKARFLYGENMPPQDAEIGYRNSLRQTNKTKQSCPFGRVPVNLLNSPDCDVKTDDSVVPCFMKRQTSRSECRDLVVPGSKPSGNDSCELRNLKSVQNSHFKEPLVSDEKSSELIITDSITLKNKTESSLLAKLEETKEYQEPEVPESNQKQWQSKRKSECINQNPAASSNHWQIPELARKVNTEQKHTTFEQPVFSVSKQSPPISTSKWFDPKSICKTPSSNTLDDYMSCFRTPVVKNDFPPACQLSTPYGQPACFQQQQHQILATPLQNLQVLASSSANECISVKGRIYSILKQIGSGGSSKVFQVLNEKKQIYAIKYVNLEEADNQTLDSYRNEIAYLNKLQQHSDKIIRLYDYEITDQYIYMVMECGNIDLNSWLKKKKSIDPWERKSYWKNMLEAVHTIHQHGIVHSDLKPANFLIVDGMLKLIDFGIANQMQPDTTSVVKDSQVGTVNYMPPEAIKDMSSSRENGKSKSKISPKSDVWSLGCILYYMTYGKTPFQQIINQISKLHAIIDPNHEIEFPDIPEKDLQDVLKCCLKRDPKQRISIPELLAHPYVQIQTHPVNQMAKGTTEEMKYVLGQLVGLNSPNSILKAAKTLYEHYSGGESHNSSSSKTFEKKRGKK
The following applies: at 0.1 µM.

The subject of test [15] is T6, Receptor-type tyrosine-protein kinase FLT3 (Homo sapiens), P36888 [D835Y].
T6 sequence (whole entry): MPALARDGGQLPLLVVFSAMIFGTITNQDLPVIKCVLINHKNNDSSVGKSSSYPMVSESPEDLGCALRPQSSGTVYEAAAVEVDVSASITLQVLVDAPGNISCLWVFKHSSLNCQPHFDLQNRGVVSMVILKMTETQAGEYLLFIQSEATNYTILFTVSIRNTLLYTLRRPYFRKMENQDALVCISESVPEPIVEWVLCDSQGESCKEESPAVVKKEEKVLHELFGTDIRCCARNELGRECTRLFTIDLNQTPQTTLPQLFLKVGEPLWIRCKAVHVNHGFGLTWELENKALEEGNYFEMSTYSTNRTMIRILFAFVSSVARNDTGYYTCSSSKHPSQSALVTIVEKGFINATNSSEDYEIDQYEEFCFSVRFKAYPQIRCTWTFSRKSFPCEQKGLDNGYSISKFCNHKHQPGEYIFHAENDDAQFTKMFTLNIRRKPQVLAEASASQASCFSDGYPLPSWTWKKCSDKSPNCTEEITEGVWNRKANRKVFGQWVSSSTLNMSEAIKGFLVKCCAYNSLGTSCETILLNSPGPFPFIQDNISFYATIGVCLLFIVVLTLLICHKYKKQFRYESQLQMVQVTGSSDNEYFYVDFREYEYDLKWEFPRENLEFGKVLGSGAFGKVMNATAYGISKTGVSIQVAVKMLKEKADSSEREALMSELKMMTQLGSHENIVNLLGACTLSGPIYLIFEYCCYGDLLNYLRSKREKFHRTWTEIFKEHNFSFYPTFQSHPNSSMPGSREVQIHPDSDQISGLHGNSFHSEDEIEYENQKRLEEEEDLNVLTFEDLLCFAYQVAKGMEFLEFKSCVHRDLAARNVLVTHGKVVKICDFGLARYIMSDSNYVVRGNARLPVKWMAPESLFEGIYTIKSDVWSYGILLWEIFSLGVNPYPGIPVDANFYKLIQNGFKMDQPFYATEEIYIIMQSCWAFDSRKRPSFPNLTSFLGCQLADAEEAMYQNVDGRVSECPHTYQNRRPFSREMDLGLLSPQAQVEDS
The following applies: at 1 µM.

Test [16] deals with Vascular endothelial growth factor receptor 3 (Homo sapiens) (UniProt P35916). The following applies: at 0.1 µM.
Test [17] has the same target. The following applies: at 1 µM.
The target of test [18] is Macrophage colony-stimulating factor 1 receptor (Homo sapiens) (UniProt P07333). The following applies: at 0.1 µM.
Test [19] has the same target. The following applies: at 1 µM.
The target in test [20] is Tyrosine-protein kinase Fyn (Homo sapiens) (UniProt P06241). The following applies: at 0.1 µM.
Sequence of Tyrosine-protein kinase Fyn (Homo sapiens) (P06241 2-537 limits assumed): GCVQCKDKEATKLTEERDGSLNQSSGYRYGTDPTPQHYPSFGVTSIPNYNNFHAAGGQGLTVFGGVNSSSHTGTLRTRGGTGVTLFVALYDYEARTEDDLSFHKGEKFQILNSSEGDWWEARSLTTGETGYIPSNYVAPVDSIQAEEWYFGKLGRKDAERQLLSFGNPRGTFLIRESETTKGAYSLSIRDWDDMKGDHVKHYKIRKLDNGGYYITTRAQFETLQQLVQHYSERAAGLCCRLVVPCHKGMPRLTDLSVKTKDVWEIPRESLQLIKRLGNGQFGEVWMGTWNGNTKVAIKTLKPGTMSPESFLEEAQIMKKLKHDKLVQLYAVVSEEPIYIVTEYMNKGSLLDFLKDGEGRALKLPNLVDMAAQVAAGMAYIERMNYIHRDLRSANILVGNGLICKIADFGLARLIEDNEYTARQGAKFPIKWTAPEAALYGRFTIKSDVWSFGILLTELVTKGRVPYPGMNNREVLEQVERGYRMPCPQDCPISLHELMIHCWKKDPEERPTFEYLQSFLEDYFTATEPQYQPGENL

Sequence of Serine/threonine-protein kinase PLK1 (Homo sapiens) (P53350 whole entry): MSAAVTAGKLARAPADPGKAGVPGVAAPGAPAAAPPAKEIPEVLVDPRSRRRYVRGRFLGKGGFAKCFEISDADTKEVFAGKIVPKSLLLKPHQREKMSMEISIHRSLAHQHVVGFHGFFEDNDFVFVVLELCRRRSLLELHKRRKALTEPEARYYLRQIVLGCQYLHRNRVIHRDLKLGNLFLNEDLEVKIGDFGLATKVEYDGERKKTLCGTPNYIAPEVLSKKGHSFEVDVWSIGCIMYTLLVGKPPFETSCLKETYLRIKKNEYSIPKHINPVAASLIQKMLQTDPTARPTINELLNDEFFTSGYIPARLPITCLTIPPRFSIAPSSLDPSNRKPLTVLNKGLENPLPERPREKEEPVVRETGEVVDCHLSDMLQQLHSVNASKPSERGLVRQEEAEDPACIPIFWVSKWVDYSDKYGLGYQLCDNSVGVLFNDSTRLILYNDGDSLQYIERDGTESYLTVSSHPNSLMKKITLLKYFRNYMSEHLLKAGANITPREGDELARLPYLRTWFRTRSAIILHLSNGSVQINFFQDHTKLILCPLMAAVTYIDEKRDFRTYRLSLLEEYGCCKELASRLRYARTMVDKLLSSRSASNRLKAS
Sequence of Serine/threonine-protein kinase Nek7 (Homo sapiens) (Q8TDX7 whole entry, looked up): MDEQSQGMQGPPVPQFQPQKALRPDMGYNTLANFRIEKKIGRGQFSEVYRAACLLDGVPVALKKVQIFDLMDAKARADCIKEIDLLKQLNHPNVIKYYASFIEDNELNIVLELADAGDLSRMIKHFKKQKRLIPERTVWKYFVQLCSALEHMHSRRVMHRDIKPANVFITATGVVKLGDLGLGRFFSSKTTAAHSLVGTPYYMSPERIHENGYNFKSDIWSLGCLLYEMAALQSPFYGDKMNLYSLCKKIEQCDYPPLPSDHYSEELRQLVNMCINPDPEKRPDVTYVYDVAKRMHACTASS
Sequence of Vascular endothelial growth factor receptor 3 (Homo sapiens) (P35916 whole entry): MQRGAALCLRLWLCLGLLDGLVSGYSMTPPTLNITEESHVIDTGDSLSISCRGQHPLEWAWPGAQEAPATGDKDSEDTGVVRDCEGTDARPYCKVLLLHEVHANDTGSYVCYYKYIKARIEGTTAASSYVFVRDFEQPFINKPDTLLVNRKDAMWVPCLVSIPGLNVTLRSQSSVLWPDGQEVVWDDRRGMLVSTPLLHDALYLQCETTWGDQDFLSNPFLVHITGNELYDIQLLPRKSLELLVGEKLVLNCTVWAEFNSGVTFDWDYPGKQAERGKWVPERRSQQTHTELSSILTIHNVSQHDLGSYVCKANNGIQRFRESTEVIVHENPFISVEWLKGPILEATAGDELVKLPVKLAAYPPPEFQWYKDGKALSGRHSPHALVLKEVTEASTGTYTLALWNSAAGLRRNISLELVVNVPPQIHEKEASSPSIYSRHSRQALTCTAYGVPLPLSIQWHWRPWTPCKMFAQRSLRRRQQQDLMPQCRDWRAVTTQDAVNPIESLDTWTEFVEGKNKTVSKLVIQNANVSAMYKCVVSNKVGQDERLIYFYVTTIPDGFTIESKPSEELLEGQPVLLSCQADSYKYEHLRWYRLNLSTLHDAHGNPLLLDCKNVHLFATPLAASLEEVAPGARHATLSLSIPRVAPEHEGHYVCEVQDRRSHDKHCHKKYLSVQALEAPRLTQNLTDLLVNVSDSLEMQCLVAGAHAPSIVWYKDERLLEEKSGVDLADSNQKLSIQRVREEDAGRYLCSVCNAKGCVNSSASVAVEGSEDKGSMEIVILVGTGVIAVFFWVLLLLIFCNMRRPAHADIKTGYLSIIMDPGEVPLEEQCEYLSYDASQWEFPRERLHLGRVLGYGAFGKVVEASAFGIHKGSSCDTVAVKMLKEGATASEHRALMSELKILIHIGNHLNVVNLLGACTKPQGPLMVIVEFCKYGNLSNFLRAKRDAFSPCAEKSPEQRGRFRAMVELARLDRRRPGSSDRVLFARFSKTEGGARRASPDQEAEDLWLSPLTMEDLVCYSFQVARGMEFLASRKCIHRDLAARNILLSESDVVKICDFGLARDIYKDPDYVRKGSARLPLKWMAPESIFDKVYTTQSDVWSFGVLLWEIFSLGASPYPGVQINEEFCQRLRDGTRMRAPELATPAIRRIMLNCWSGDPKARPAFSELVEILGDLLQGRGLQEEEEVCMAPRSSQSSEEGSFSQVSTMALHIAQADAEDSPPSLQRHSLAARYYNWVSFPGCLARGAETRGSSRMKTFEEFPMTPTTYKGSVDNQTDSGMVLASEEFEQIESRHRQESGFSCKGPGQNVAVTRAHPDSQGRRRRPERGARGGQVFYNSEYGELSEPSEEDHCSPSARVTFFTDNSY
Sequence of Serine/threonine-protein kinase Nek6 (Homo sapiens) (Q9HC98 whole entry): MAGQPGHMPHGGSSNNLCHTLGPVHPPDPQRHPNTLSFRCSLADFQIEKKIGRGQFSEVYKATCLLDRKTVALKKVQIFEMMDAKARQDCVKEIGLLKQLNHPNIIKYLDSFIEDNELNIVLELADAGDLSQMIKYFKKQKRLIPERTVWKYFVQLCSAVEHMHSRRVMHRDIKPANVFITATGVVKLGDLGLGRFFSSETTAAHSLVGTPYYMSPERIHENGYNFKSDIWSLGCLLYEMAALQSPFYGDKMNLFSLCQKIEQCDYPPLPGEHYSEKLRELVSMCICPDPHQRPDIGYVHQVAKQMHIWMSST
Sequence of Macrophage colony-stimulating factor 1 receptor (Homo sapiens) (P07333 whole entry): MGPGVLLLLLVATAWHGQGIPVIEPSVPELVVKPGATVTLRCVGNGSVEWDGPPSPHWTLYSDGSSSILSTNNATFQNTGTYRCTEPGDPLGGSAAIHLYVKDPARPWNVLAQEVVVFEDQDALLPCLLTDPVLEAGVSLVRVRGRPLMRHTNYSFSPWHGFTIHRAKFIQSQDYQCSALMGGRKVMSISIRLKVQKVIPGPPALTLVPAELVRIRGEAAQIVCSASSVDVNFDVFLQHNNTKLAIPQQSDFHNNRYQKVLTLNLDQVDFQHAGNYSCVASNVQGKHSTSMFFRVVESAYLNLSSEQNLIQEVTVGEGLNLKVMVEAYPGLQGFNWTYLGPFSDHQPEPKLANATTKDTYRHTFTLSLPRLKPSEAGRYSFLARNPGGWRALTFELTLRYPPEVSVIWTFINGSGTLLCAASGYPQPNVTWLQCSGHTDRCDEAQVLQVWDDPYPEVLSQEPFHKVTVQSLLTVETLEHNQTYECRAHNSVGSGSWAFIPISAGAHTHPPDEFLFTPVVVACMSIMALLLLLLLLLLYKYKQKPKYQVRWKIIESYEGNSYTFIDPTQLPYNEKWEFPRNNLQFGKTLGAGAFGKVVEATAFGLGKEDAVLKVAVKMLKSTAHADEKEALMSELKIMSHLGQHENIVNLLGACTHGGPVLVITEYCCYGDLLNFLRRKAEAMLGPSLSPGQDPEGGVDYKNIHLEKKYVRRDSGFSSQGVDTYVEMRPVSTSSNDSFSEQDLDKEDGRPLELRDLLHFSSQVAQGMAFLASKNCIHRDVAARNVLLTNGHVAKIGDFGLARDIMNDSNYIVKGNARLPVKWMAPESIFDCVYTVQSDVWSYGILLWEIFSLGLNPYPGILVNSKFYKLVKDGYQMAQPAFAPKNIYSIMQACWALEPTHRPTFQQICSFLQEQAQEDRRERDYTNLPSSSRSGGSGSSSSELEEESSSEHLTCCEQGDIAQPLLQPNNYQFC

Turning to `N#Cc1cccc(Nc2nccc(-c3cnn4ncccc34)n2)c1`, the inhibition was determined as 27.9% in test [1]; 2.07% in test [2]; 10.9% in test [3]; 1.93% in [4]; 6.24% in [5]; 3.54% in [6]. For the same compound, the inhibition in test [7] is 5.8%; in [8] it was -4.91%; in test [9], 4.18%; in test [10] it was 7%; in test [11], 15.6%; in test [12] it was 3.24%. Further, the inhibition came to 9.23% in test [13]; 11.2% in test [14]; 53.4% in test [15]; 5.06% in test [16]; 22.3% in [17]; 34.4% in [18]. For the same compound, the inhibition in test [19] is 79.4%; in [20] it was 6.76%.
